Where a name gives a salt, the structure may show the parent alone.
What follows are molecules tested on Saccharomyces cerevisiae BY4741 SeMeCo community (assay: z-score of subpopulation abundance vs DMSO median, subpopulation auxotrophic for L; higher = larger share of this subpopulation than in DMSO controls). Conditions: 10 µM; 24 h; SM minimal medium; subpopulation (auxotrophy): L.
Protocol: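 Fluorescent four-plasmid SeMeCo (self-establishing metabolically cooperating S. cerevisiae BY4741 community; plasmids pH-mRuby2, pL-mWasabi, pU-eCFP, pM-TagRFP657) was grown 24 h in minimal SM medium with each Selleck FDA-approved drug at 10 µM in 384-well plates. Cells were fixed and imaged by high-content confocal microscopy. For each auxotrophic subpopulation (and the prototroph), a z-score gives the deviation from the DMSO vehicle-control population median.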
In the case of `C=CC[N+]1([C@H]2C[C@H]3[C@@H]4CC[C@H]5C[C@H](O)[C@@H](N6CCOCC6)C[C@]5(C)[C@H]4CC[C@]3(C)[C@H]2OC(C)=O)CCCC1` [Rocuronium Bromide], the “z-score of subpopulation abundance” value is reported as 0.67.
For `Cn1c(=O)c2[nH]cnc2n(C)c1=O` [Aminophylline], the “z-score of subpopulation abundance” value was 0.83.
`N#Cc1ccc2[nH]cc(CCCCN3CCN(c4ccc5oc(C(N)=O)cc5c4)CC3)c2c1` [Vilazodone HCl] was tested, and the “z-score of subpopulation abundance” value was 0.01.
`CN(C)CCOc1ccc(/C(=C(/CCCl)c2ccccc2)c2ccccc2)cc1` [Toremifene Citrate] was tested, and the “z-score of subpopulation abundance” value was 0.06.
In the case of `COc1ccc(C(Cl)=C(c2ccc(OC)cc2)c2ccc(OC)cc2)cc1` [Chlorotrianisene], the “z-score of subpopulation abundance” value is reported as 0.44.
`O=S1(=O)CCN(CN2CCS(=O)(=O)NC2)CN1` [Taurolidine] was tested, and the “z-score of subpopulation abundance” value was -0.57.
For `COc1ccc(-c2nc3cc(C4=NNC(=O)CC4C)ccc3[nH]2)cc1` (stereo not given) [Pimobendan], the “z-score of subpopulation abundance” value was 1.93.
In the case of `Cc1nc(Nc2ccc(F)cc2)nc(N2CCc3ccccc3C2C)c1C` (stereo not given) [Revaprazan Hydrochloride], the “z-score of subpopulation abundance” value is reported as 0.02.
For `Cn1nnnc1SCC1=C(C(=O)O)N2C(=O)[C@@H](NC(=O)[C@H](OC=O)c3ccccc3)[C@H]2SC1` [Cefamandole nafate], the “z-score of subpopulation abundance” value was 0.3.
For `CN(C)CCc1c[nH]c2ccc(CS(=O)(=O)N3CCCC3)cc12` [Almotriptan Malate], the “z-score of subpopulation abundance” value was 0.74.
For `CC[C@@]1(O)C(=O)OCc2c1cc1n(c2=O)Cc2cc3cc(O)ccc3nc2-1` [(S)-10-Hydroxycamptothecin], the “z-score of subpopulation abundance” value was 1.09.
For `CN1CCN(C2=Nc3ccccc3Oc3ccc(Cl)cc32)CC1` [Loxapine Succinate], the “z-score of subpopulation abundance” value was 1.71.
In the case of `Cc1ncc([N+](=O)[O-])n1CCOC(=O)c1ccccc1` [Metronidazole Benzoate], the “z-score of subpopulation abundance” value is reported as -0.6.
With `O=C(CCCN1CC=C(n2c(=O)[nH]c3ccccc32)CC1)c1ccc(F)cc1` [Droperidol] the “z-score of subpopulation abundance” value was 0.41.
For `CCC(=O)NS(=O)(=O)c1ccc(-c2c(-c3ccccc3)noc2C)cc1` [Parecoxib Sodium], the “z-score of subpopulation abundance” value was 0.68.
For `Nc1ccc(S(=O)(=O)Nc2ncccn2)cc1` [Sulfadiazine], the “z-score of subpopulation abundance” value was 0.86.
`c1cnc2cc3c(cc2n1)[C@@H]1CNC[C@H]3C1` [Varenicline Tartrate] was tested, and the “z-score of subpopulation abundance” value was -0.32.
With `Clc1ccc2c(N3CCN(CCCN4CCN(c5ccnc6cc(Cl)ccc56)CC4)CC3)ccnc2c1` [Piperaquine phosphate] the “z-score of subpopulation abundance” value was 0.02.
In the case of `Nc1ccc(S(=O)(=O)Nc2nccs2)cc1` [Sulfathiazole], the “z-score of subpopulation abundance” value is reported as -0.12.
For `C#CCC(Cc1cnc2nc(N)nc(N)c2n1)c1ccc(C(=O)N[C@@H](CCC(=O)O)C(=O)O)cc1` (stereo not given in full) [Pralatrexate], the “z-score of subpopulation abundance” value was 3.17.
In the case of `CO/N=C(\C(=O)N[C@@H]1C(=O)N2C(C(=O)[O-])=C(C[n+]3cccc4c3CCC4)CS[C@H]12)c1csc(N)n1` [Cefpirome sulfate], the “z-score of subpopulation abundance” value is reported as 1.19.
In the case of `COC(=O)C1=C(C)NC(C)=C(C(=O)OCC(C)C)C1c1ccccc1[N+](=O)[O-]` (stereo not given) [Nisoldipine], the “z-score of subpopulation abundance” value is reported as 0.49.
For `C[C@@H]1CC(=O)NN=C1c1ccc(NN=C(C#N)C#N)cc1` [Levosimendan], the “z-score of subpopulation abundance” value was -0.16.
For `COc1ccc(C2CNC(=O)C2)cc1OC1CCCC1` (stereo not drawn) [S- (+)-Rolipram], the “z-score of subpopulation abundance” value was -0.9.
For `Cc1cc(-n2c(=O)[nH]c(=O)n(C)c2=O)ccc1Oc1ccc(SC(F)(F)F)cc1` [Toltrazuril], the “z-score of subpopulation abundance” value was -0.15.
In the case of `CCC(C)(Oc1ccc(C2(c3ccc(OC(C)(CC)C(=O)O)cc3)CCCCC2)cc1)C(=O)O` (stereo not given) [Clinofibrate], the “z-score of subpopulation abundance” value is reported as -2.3.
With `CCCN[C@H]1CCc2nc(N)sc2C1` [Pramipexole dihydrochloride] the “z-score of subpopulation abundance” value was -0.42.
With `Clc1ccc(COC(Cn2ccnc2)c2ccc(Cl)cc2Cl)c(Cl)c1` (stereo not given) [Miconazole] the “z-score of subpopulation abundance” value was -2.13.
With `C[C@H]1COc2c(C3(N)CC3)c(F)cc3c(=O)c(C(=O)O)cn1c23` [Pazufloxacin mesylate] the “z-score of subpopulation abundance” value was 0.31.
With `Clc1ccc(CCC(Cn2ccnc2)Sc2c(Cl)cccc2Cl)cc1` (stereo not given) [Butoconazole] the “z-score of subpopulation abundance” value was 2.88.
For `CCCCOc1ccc(CC(=O)NO)cc1` [Bufexamac], the “z-score of subpopulation abundance” value was -1.49.
With `CC(=O)NS(=O)(=O)c1ccc(N)cc1` [Sulfacetamide Sodium] the “z-score of subpopulation abundance” value was -0.02.
In the case of `CC(C(=O)O)c1ccc2c(c1)[nH]c1ccc(Cl)cc12` (stereo not given) [Carprofen], the “z-score of subpopulation abundance” value is reported as -0.33.
In the case of `CO/N=C(\C(=O)N[C@@H]1C(=O)N2C(C(=O)O)=C(Cn3ccc(=N)n3CCO)CS[C@H]12)c1csc(N)n1` [Cefoselis Sulfate], the “z-score of subpopulation abundance” value is reported as -1.67.
With `Oc1c(I)cc(I)c2cccnc12` [Diiodohydroxyquinoline] the “z-score of subpopulation abundance” value was 0.99.
For `NC[C@@H]1O[C@H](O[C@H]2[C@@H](O)[C@H](O[C@@H]3[C@@H](O)[C@H](N)C[C@H](N)[C@H]3O[C@H]3O[C@H](CN)[C@@H](O)[C@H](O)[C@H]3N)O[C@@H]2CO)[C@H](N)[C@@H](O)[C@@H]1O` [Neomycin sulfate], the “z-score of subpopulation abundance” value was 0.21.
For `CC1=C(C(=O)OCCN(Cc2ccccc2)c2ccccc2)C(c2cccc([N+](=O)[O-])c2)C(P2(=O)OCC(C)(C)CO2)=C(C)N1` (stereo not given) [Efonidipine], the “z-score of subpopulation abundance” value was 0.97.
With `Cc1ccc(Sc2ccccc2N2CCNCC2)c(C)c1` [Vortioxetine] the “z-score of subpopulation abundance” value was -0.09.
With `Clc1ccc(COC(Cn2ccnc2)c2ccc(Cl)cc2Cl)cc1` (stereo not given) [Econazole] the “z-score of subpopulation abundance” value was -1.62.
`Nc1ccc(S(=O)(=O)NC(=O)c2ccccc2)cc1` [Sulfabenzamide] was tested, and the “z-score of subpopulation abundance” value was -0.13.
